From PubChem BioAssay come the findings set out here.

Molecules are shown by their SMILES. Calls of active or inactive are those of the source.

Sequence of Torsin-1A-interacting protein 2 (Homo sapiens) (Q8NFQ8 whole entry, looked up): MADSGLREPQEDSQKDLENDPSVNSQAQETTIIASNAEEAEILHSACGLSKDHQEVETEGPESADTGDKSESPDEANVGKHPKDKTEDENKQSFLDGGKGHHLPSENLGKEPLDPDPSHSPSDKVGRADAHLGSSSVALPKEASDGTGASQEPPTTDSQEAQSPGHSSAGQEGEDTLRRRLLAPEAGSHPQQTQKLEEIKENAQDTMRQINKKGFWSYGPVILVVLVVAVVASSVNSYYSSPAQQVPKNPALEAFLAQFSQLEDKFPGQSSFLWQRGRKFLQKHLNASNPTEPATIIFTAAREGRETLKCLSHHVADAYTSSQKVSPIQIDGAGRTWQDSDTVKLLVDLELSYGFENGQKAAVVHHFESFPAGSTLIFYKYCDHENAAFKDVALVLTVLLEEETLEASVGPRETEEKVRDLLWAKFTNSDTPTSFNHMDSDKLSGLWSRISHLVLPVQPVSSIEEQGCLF

One experiment concerns the target Torsin-1A-interacting protein 2 (Homo sapiens) (UniProt Q8NFQ8). The experiment in a line: small molecules binding lysate-expressed LULL1 – cell lysate, human LULL1 lysate, 635/667 nm fluorescence, primary screen (AID 1092).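 Further: probe is lysate of COS7 cells overexpressing human LULL1; score merges per-feature 667 nm fluorescence with signal-to-noise.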 As to conditions: small-molecule microarray, hLULL1 lysate binding, 635 nm fluorescence; higher = more signal.
Take `CCCCCCCCCCC(O)C1C=CC2C(=O)N(c3ccccc3)C(=O)C2N1Nc1ccccc1F` (centres undefined): the composite z-score is 1.59.
As to `COC(=O)C1N=C(c2ccc(OCCCO)cc2)N(c2ccccc2)O1` (centres undefined), the composite z-score is 2.07.
Still for that read-out and setting: to `COC(=O)[C@@]1(Cc2ccc(F)cc2)[C@H]2c3cc(C(=O)N4CCCC4)n(C)c3C[C@H]2CN1C(=O)c1ccccc1` belongs 3.25; to `O=C1C2C=CC(C(O)C=Cc3ccc([N+](=O)[O-])cc3)N(Nc3ccccc3)C2C(=O)N1c1ccccc1` (centres undefined), 2.78.

Tested on in another experiment: not listed separately
Kind of experiment: optical density change of DRC41 E. coli – strain DRC41, OD650, 24 h, E. coli filamentation project, primary screen (AID 1093).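 Further: MC1000 strain lacking acrAB efflux and sulA so SOS filamentation is blocked; test concentration not given here.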 Particulars: E. coli DRC41 growth, higher = more signal, called active from +8 up or from −8 down.
As for `CCOC(=O)C=Cc1cc(F)ccc1O`, the z-score is -0.624 (inactive).
On to `[N-]=[N+]=Nc1ccccc1[C@@H]1OC(c2ccc(OCCCO)cc2)=N[C@]1(Cc1ccccc1)C(=O)NCc1ccccc1`, for which the z-score is -0.0484 (inactive).
Same read-out and setting: to `Cc1ccccc1C(O)C1C=CC2C(=O)NC(=O)C2N1Nc1ccc(Cl)cc1Cl` (centres undefined) belongs -1.24 (inactive); to `COc1ccc([Si](C)(C)[C@H]2[C@H](CCO)O[C@@]3(C(=O)N(Cc4ccccc4)c4ccc(N5CCOC5=O)cc43)[C@@H]2C)cc1`, 0.147 (inactive); to `COCC1C2CC[C@H]3C(OCc4ccc(OC)cc4)OC[C@]4(C)[C@H]3C2=C(CN4C(=O)OC(C)(C)C)[C@H](C)C1COC` (some centres undefined), -1.22 (inactive).
`COCCOC(=O)N1C(=O)[C@@]2(c3cc(C#CC4(O)CCCCCC4)ccc31)[C@H](C(=O)N1CCN(c3ncccn3)CC1)[C@H]1C(=O)O[C@H](c3ccccc3)[C@H](c3ccccc3)N1[C@@H]2c1ccccc1OCCO`: the z-score is -0.267 (inactive).
Same read-out and setting: to `COc1ccc(C(=O)Nc2cccc(CN3C(=O)[C@@]4(O[C@@H](CC(=O)N(CCO)Cc5ccccc5)[C@H]([Si](C)(C)c5ccc(OC)cc5)[C@H]4C)c4ccccc43)c2)cc1` belongs 0.904 (inactive).
Same read-out and setting: to `COCCOC(=O)N1C(=O)[C@@]2(c3cc(C#CCNC(N)=O)ccc31)[C@H](c1ccc(O)cc1)N1[C@H](c3ccccc3)[C@H](c3ccccc3)OC(=O)[C@H]1[C@@H]2C(N)=O` belongs 1.04 (inactive); to `O=C1C2C=CC(C(O)c3cccc(O)c3)N(Nc3ccccc3)C2C(=O)N1c1ccccc1` (centres undefined), -0.542 (inactive); to `COc1ccc([Si](C)(C)[C@@H]2[C@@H](CC(=O)N3Cc4ccccc4C[C@H]3CO)O[C@]3(C(=O)N(c4ccccc4)c4ccccc43)[C@H]2C)cc1`, 0.774 (inactive).
In the case of `COc1ccc(C(O)C2C=CC3C(=O)N(c4ccccc4)C(=O)C3N2Nc2ccccc2F)cc1` (centres undefined), the z-score is 0.0902 (inactive).
The same measure, in the same setting: to `COCCOC(=O)N1C(=O)[C@@]2(c3cc(C#CCC(C(=O)OC)C(=O)OC)ccc31)[C@H](c1ccc(O)cc1)N1[C@H](c3ccccc3)[C@H](c3ccccc3)OC(=O)[C@H]1[C@@H]2C(=O)NC[C@H](O)c1ccccc1` belongs 1.81 (inactive); to `COCC(=C=CC[C@H](O)c1cccc(OCCO)c1)C[C@H](O)COCc1ccccc1`, -0.142 (inactive); to `C=C(C)[C@@H]1CC=C(C(O)C2C=CC3C(=O)N(c4ccccc4)C(=O)C3N2Nc2ccc(C#N)cc2)CC1` (some centres undefined), -1.9 (inactive).
On to `COc1ccc(NC(=O)O[C@H]2[C@@H]3OC(=O)[C@H](Cc4cccc(Br)c4)C/C=C/C[C@@H](Cc4cccc(Br)c4)C(=O)O[C@H]3[C@@H](OC)O[C@@H]2CO)cc1`, for which the z-score was 0.904 (inactive).
For `C=C(/C(=C/C[C@H](OC(=O)c1ccncc1)c1cccc(OCCO)c1)c1cnc2ccccc2c1)C(C)C`, the z-score was -0.315 (inactive).
Still for that read-out and setting: to `CS(=O)(=O)CCOC(=O)C1=CC(CCCO)=CC(C2CC2)N(Cc2cccc(OC(F)(F)F)c2)C=C1C(=O)OCCS(C)(=O)=O` (centres undefined) belongs -0.917 (inactive).
Consider `NC(=O)[C@H]1[C@@H]2C(=O)O[C@@H](c3ccccc3)[C@@H](c3ccccc3)N2[C@@H](c2ccc(O)cc2)[C@]12C(=O)Nc1ccc(C#CC3=CCCCC3)cc12`, for which the z-score was -1.32 (inactive).
The same measure, in the same setting: to `[N-]=[N+]=NCc1ccccc1[C@@H]1OC(c2ccc(OCCCO)cc2)=N[C@]1(Cc1ccccc1)C(=O)NCCN1CCOCC1` belongs 1.11 (inactive); to `COc1cc(C(O)C2C=CC3C(=O)N(Cc4ccccc4)C(=O)C3N2n2cnnc2)cc(OC)c1OC` (centres undefined), 0.582 (inactive); to `C=CCN1C(=O)[C@@]2(O[C@@H](CCO)[C@H]([Si](C)(C)c3ccc(OC)cc3)[C@H]2C)c2cc(N3CCOC3=O)ccc21`, 0.976 (inactive).
Take `CC(C)[C@H]1NC(=O)[C@@]23C(=O)N[C@@H](Cc4ccccc4)C2[C@H](C)[C@@]2(C)O[C@H]2C3/C=C/C/C=C\CNC(=O)[C@H](Cc2ccccc2)NC1=O` (some centres undefined): the z-score is 0.317 (inactive).
The same measure, in the same setting: to `O=C1C2C=CC(C(O)c3ccco3)N(Nc3ccccc3)C2C(=O)N1c1ccccc1` (centres undefined) belongs -0.353 (inactive).
Still for that read-out and setting: to `CC(C)C[C@@H]1NC(=O)[C@@]23C(=O)N[C@@H](Cc4ccccc4)C2[C@H](C)[C@@]2(C)O[C@H]2C3/C=C/C/C=C\CNC(=O)[C@@H](C)NC1=O` (some centres undefined) belongs 0.624 (inactive).
Regarding `CCN(CC)c1ccc(N2CC=CC34O[C@@H]5/C=C\CCC(C)OC(=O)C5[C@H]3C(=O)N(C(C)CO)[C@@H]4C2=O)cc1` (some centres undefined), the z-score is 1.13 (inactive).
As for `CO[C@H]1O[C@H](CO)[C@@H](OC(=O)c2ccc(Br)cc2)[C@@H]2OC(=O)[C@H](Cc3ccccc3)C/C=C/C[C@@H](Cc3ccccc3)C(=O)O[C@@H]12`, the z-score is 2.14 (inactive).
Regarding `CC(C)C(CO)N1C(=O)[C@@H]2[C@H]3C(=O)OCC=C[C@H]3OC23C=CCN(C(C)(C)C)C(=O)[C@@H]13` (some centres undefined), the z-score is -0.7 (inactive).
Take `[N-]=[N+]=Nc1ccccc1C[C@]1(C(=O)O)N=C(c2ccc(OCCCO)cc2)O[C@H]1c1ccccc1N=[N+]=[N-]`: the z-score is 0.814 (inactive).
Consider `C=C(/C(=C/C[C@@H](OC(=O)c1ccncc1)c1cccc(OCCO)c1)c1cnc2ccccc2c1)C(C)C`, for which the z-score is 0.915 (inactive).
On the same count and under the same terms, to `CCCNC(=O)[C@@]1(Sc2ccc(C)cc2)CC(=O)N(C(C)C)[C@@H]1c1ccc(CO)cc1I` belongs -0.157 (inactive).
On the same count and under the same terms, to `C=CCNC(=O)[C@@H]1[C@H]2C(=O)O[C@H](c3ccccc3)[C@H](c3ccccc3)N2[C@H](c2ccc(OCCO)cc2)[C@@]12C(=O)N(C(=O)OCCOC)c1ccc(C#CCCO)cc12` belongs 2.17 (inactive); to `CCCCCCCCCCC(O)C1C=CC2C(=O)N(c3ccccc3)C(=O)C2N1Nc1ccccc1F` (centres undefined), -1.47 (inactive); to `COC(=O)C1N=C(c2ccc(OCCCO)cc2)N(c2ccccc2)O1` (centres undefined), 0.267 (inactive).
The same measure, in the same setting: to `COC(=O)[C@@]1(Cc2ccc(F)cc2)[C@H]2c3cc(C(=O)N4CCCC4)n(C)c3C[C@H]2CN1C(=O)c1ccccc1` belongs 0.508 (inactive); to `O=C1C2C=CC(C(O)C=Cc3ccc([N+](=O)[O-])cc3)N(Nc3ccccc3)C2C(=O)N1c1ccccc1` (centres undefined), -0.608 (inactive).
